7 compounds from PubChem BioAssay (Tox21) can be followed below.

A short description of test [1]: Nuclear factor erythroid 2-related factor 2/antioxidant responsive element (Nrf2/ARE) small molecule agonists: qHTS cell viability counter screen in human keratinocytes (AID 1919968; active means well fitted curve in the direction sought with a large enough effect in the repeat runs; an effect the other way counts as inactive or inconclusive; further: nearly all actives have a fitted effect of over 55% in size). In short, it runs like this:
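Parallel cytotoxicity read: KeratinoSens HaCaT cells, compound treatment 23 h, viability by CellTiter-Fluor fluorescence 1 h post-reagent.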
Background: qHTS replaces the single test concentration by a dilution series.

A short description of test [2]: Nuclear factor erythroid 2-related factor 2/antioxidant responsive element (Nrf2/ARE) small molecule agonists: luciferase reporter gene qHTS assay in human keratinocytes (AID 1919969). Further: nearly all actives have a fitted effect of over 35% in size. Further: potency means the concentration at half of the fitted maximal effect. Background: Reporter assays use an easily measured gene product as a stand-in for the process of interest.
For test [3], the target named is Gonadotropin-releasing hormone receptor (Homo sapiens) (UniProt P30968). Description: Human gonadotropin-releasing hormone receptor (GnRHR) small molecule agonists, calcium flux assay in GnRHR-HEK293 cells (AID 1920063). Further: nearly all actives have a fitted effect of over 35% in size. In short, it runs like this: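 Calcium flux, agonist mode, human GnRHR stably integrated in HEK293; dye 1 h at 37 C before compound; Ex/Em=480/540 kinetic read, 3 min; 15 concentrations, triplicate.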
Gonadotropin-releasing hormone receptor (Homo sapiens), sequence (P30968 whole entry, looked up): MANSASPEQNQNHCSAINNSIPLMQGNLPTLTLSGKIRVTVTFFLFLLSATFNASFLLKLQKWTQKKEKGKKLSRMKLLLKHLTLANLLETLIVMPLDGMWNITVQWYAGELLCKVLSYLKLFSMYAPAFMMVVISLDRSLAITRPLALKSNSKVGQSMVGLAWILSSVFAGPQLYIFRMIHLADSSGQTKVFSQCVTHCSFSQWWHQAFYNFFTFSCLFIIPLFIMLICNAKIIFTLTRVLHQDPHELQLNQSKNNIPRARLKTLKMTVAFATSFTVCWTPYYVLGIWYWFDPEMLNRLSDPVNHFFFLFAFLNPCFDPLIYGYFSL
A general note: Calcium assays in cells follow changes in intracellular calcium, usually with a dye or a luminescent sensor.

The target in test [4] is KiSS-1 receptor (Homo sapiens) (UniProt Q969F8). Description: Human kisspeptin (KISS1R) small molecule agonists, calcium flux assay in KISS1R-HEK293 cells (AID 1920064; active means well fitted curve in the direction sought with a large enough effect in the repeat runs; an effect the other way counts as inactive or inconclusive). An outline of the steps: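 Triplicate 15-concentration series were applied to dye-loaded human KISS1R HEK293 cells, and agonist-evoked calcium fluorescence was captured for 3 min.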
KiSS-1 receptor (Homo sapiens), sequence (Q969F8 whole entry, looked up): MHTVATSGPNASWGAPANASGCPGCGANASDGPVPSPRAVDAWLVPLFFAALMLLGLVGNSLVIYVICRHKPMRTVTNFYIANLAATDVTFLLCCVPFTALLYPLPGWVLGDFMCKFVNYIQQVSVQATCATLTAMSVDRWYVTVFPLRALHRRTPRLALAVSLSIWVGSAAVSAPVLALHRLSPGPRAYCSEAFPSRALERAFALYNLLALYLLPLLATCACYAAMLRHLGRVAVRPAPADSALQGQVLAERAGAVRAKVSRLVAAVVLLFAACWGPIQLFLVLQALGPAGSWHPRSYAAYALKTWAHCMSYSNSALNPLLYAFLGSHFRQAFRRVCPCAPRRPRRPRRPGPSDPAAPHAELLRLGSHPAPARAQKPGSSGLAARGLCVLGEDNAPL
Test [5] can be described thus: G protein-coupled receptor (GPCR) small molecule agonists, calcium flux assay: HEK293 wild type cell line counter screen (AID 1920065). In short, it runs like this: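 Non-specific calcium responders were flagged by adding DMSO-dissolved compounds to dye-loaded cells and reading 480/540 nm fluorescence each second for 3 min; ATP served as positive control.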
The nature of test [6]: p53 small molecule agonists, cell-based qHTS assay with human liver microsomes (AID 1963577).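 Further: p53 response element beta-lactamase reporter cells with liver microsomes plus NADPH.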 An outline of the steps:
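HLM-supplemented p53RE-bla reporter assay: 16 h compound exposure at 37 C, microsomes and NADPH each 0.5 mg/mL final, read by fluorescence intensity.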

Test [7] in a line: p53 small molecule agonists, cell-based qHTS assay with rat liver microsomes (AID 1963578). In short, it runs like this: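 Quantitative HTS of the Tox21 10K library: p53RE-bla cells, rat liver microsomes plus NADPH at 0.5 mg/mL final each, 16 h at 37 C, beta-lactamase fluorescence detection.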
A short description of test [8]: p53 small molecule agonists, cell-based qHTS assay with human liver microsomes: qHTS cell viability counter screen (AID 1963579). Further: nearly all actives have a fitted effect of over 45% in size. An outline of the steps: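 Viability of p53RE-bla cells is measured as CellTiter-Glo luminescence following a 16 h, 37 C incubation with compound, liver microsomes from human donors and NADPH.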
A short description of test [9]: p53 small molecule agonists, cell-based qHTS assay with rat liver microsomes: qHTS cell viability counter screen (AID 1963580). Further: nearly all actives have a fitted effect of over 45% in size. An outline of the steps:
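Cytotoxicity counter screen: intracellular ATP read by CellTiter-Glo luminescence in the p53 reporter wells. HCT-116 p53RE-bla cells were treated for 16 h at 37 C alongside rat liver microsomes and NADPH, each 0.5 mg/mL final.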

The nature of test [10]: p53 small molecule agonists, cell-based qHTS assay (AID 1963582; active means well fitted activation curve with a large enough effect in the signal ratio in the repeat runs, not every such curve was filed as active; the % refers to the signal ratio). In short, it runs like this:
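Beta-lactamase reporter cells (p53RE-bla) treated with compounds for 16 h at 37 C; FRET substrate, 2 h, room temperature; fluorescence intensity.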

Test [11] can be described thus: cAMP Responsive Elements (CRE) small molecule agonists, cell-based qHTS assay (AID 1963590). In short, it runs like this: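 Quantitative HTS for CRE agonists: HEK 293T CRE-bla cells, overnight plating, 3 h compound incubation at 37 C/5% CO2, then 2 h room-temperature LiveBLAzer B/G FRET substrate loading.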
The nature of test [12]: cAMP Responsive Elements (CRE) small molecule antagonists, cell-based qHTS assay (AID 1963591; active means well fitted inhibition curve with a large enough effect in the signal ratio in the repeat runs, not every such curve was filed as active; the % refers to the signal ratio). An outline of the steps:
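Fluorescence intensity from cleaved LiveBLAzer B/G substrate (2 h, room temperature) quantified CRE-bla activity in HEK 293T cells exposed 3 h to compound with 0.25 uM final NKH477.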

The target in test [13] is Beta-2 adrenergic receptor (Homo sapiens) (UniProt P07550). The test can be described thus: Adrenergic beta2 receptor (ADRB2) small molecule antagonists, cell-based qHTS assay (AID 1963592). Further: series mostly up to about 92 µM; nearly all actives have a fitted effect of over 50% in size. In short, it runs like this:
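Assay format: CHO-ADRB2 cells, 18-20hr seeding at 37C/5% CO2, then compound plus 1nM isoproterenol agonist mix for 0.5hr RT. Homogeneous time-resolved fluorescence cAMP detection after 1hr, expressed as 665/615 nm ratio.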

Test [14] deals with D(2) dopamine receptor (Homo sapiens) (UniProt P14416). The test can be described thus: Dopamine D2 receptor (DRD2) small molecule agonists, cell-based qHTS assay (AID 1963594). Further: nearly all actives have a fitted effect of over 35% in size. In short, it runs like this:
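cAMP accumulation in DRD2-HEK293 cells measured by HTRF after 1 h detection; compounds added 10 min before NKH477 (200nM […]) forskolin-analogue stimulation, 30 min at room temperature, with Ro20-1724 present at 0.1 mM final.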

Test [15] has the same target. Description: Dopamine D2 receptor (DRD2) small molecule antagonists, cell-based qHTS assay (AID 1963595; active means well fitted inhibition curve with a large enough effect in the signal ratio in the repeat runs, with a control signal flat; the % refers to the signal ratio). An outline of the steps:
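HEK293 cells stably expressing DRD2 were preincubated with 0.1 mM Ro20-1724, then with compound for 10 min at room temperature. Cells were stimulated with 200 nM NKH477 plus 12 nM quinpirole for 30 min, and cAMP was read by HTRF.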

Test [16] addresses 5-hydroxytryptamine receptor 2A (Homo sapiens) (UniProt P28223). Description: 5-hydroxytryptamine receptor 2A (HTR2A) small molecule antagonists, cell-based qHTS assay (AID 1963586). Further: nearly all actives have a fitted effect of over 45% in size. In short, it runs like this: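 CHO cells stably expressing human HTR2A were plated for 18 h at 37 C, then loaded with calcium dye for 1 h. Compounds were preincubated 5 min at room temperature before DOI (4 nM solution) was added. Kinetic fluorescence was read for 3 min.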

Test [17] deals with Muscarinic acetylcholine receptor M1 (Homo sapiens) (UniProt P11229). The test can be described thus: Cholinergic receptor muscarinic 1 (CHRM1) small molecule antagonists, cell-based qHTS assay (AID 1963588). Further: nearly all actives have a fitted effect of over 40% in size. In short, it runs like this:
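Compounds were tested at 15 concentrations in three independent runs. Dye-loaded CHRM1-CHO cells were exposed 5 min at room temperature before stimulation by acetylcholine added at 50nM. Intracellular calcium was read kinetically on FDSS for 3 min.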

For test [18] the target is unchanged. The test can be described thus: Cholinergic receptor muscarinic 1 (CHRM1) small molecule agonists, cell-based qHTS assay (AID 1963589). Further: nearly all actives have a fitted effect of over 35% in size. In short, it runs like this:
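qHTS, 15-point titration, 3 independent runs: compounds pin-transferred onto dye-loaded CHRM1-CHO cells (human M1), calcium fluorescence followed every second to detect agonism.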

Test [19] can be described thus: p53 small molecule agonists, cell-based qHTS assay: qHTS cell viability counter screen (AID 1963581). Further: nearly all actives have a fitted effect of over 45% in size. In short, it runs like this: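 Multiplexed with the reporter read, a CellTiter-Glo step (30 min, room temperature) gauges ATP-based viability of HCT-116 p53RE-bla cells after 16 h compound incubation at 37 C.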
For test [20], the target named is 5-hydroxytryptamine receptor 2A (Homo sapiens) (UniProt P28223). Description: 5-hydroxytryptamine receptor 2A (HTR2A) small molecule agonists, cell-based qHTS assay (AID 1963587). Further: nearly all actives have a fitted effect of over 30% in size. In short, it runs like this: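 Kinetic calcium-flux fluorescence (2 min, 1 sec intervals) after compound addition in agonist mode. HTR2A-CHO cells were cultured 18 h, then dye-loaded 1 h at 37 C.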
5-hydroxytryptamine receptor 2A (Homo sapiens), sequence (P28223 whole entry, looked up): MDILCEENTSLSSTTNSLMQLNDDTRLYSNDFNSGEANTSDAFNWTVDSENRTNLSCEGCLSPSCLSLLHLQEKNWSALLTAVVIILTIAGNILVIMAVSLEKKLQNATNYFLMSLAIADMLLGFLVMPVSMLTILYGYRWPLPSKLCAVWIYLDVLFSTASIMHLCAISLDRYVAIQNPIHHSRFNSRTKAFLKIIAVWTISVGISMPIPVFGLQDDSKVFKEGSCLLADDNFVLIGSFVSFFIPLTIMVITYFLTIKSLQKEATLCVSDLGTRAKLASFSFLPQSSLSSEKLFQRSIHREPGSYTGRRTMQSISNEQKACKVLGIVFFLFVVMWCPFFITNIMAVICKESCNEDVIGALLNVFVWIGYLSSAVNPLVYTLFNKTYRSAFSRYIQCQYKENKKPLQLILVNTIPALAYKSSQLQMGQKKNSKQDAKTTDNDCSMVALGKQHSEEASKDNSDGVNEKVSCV

Inconclusive results are not listed. Some structures have more than one record in an assay (separate samples or runs), and their calls can disagree. Active and inactive are the calls of the source. Unless noted, the call rests on the fitted dose curve.

D(2) dopamine receptor (Homo sapiens), sequence (P14416 whole entry, looked up): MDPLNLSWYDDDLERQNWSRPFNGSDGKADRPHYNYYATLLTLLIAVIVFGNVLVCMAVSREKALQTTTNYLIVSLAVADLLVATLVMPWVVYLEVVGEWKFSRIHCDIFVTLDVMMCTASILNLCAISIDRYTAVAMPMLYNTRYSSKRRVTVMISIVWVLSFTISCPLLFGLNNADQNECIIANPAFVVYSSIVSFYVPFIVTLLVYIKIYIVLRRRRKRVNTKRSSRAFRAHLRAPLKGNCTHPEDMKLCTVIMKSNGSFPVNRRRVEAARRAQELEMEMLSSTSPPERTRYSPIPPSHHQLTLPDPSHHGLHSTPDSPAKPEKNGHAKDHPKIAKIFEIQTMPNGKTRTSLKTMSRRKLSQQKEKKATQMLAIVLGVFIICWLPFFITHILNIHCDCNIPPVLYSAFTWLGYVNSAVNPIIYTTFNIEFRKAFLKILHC
Muscarinic acetylcholine receptor M1 (Homo sapiens), sequence (P11229 whole entry, looked up): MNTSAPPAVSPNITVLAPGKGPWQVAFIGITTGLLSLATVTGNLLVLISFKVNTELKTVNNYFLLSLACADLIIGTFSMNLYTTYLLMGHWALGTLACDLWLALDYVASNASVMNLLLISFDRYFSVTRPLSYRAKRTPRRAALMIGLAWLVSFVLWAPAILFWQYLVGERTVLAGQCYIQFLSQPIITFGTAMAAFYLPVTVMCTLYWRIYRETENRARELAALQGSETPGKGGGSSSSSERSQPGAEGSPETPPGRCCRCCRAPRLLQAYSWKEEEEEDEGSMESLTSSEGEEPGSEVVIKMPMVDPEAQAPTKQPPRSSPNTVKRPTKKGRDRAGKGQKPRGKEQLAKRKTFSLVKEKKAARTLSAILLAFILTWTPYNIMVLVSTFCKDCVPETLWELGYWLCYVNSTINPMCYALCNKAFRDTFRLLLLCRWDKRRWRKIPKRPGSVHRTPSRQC
Beta-2 adrenergic receptor (Homo sapiens), sequence (P07550 whole entry, looked up): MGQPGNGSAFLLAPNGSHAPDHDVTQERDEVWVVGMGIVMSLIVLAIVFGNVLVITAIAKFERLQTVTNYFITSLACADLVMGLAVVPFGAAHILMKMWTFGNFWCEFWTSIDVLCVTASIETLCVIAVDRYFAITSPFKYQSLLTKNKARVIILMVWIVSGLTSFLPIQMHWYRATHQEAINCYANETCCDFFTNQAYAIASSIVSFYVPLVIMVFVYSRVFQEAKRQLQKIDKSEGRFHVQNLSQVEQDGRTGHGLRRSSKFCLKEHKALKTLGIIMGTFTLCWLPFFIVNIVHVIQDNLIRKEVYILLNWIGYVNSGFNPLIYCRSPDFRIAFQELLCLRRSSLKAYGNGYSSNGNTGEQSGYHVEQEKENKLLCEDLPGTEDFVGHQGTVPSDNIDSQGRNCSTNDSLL

Take `c1ccc2c(c1)Nc1ccccc1S2`: the Potency entry in test [1], in [3], in test [4], in test [5], in test [6] and in [7] was “inactive” each time. Moreover, the Potency entry in test [8], in test [9], in test [10], in [11], in test [12] and in [13] was “inactive” in each case. The Potency result in test [14] and in [15] was “inactive” throughout. Moreover, in [2], the Potency was 61.1 µM (active) and inactive.

As to `CC(O)CCO` (configuration not stated), the Potency result in [1], in [2], in test [3], in [4], in [5] and in test [6] was “inactive” in each case. For the same compound, the Potency result in test [7], in test [8], in test [9], in test [16], in test [17] and in test [18] was “inactive” in each case. Besides, the Potency entry in [11], in test [12], in test [13] and in test [14] was “inactive” throughout.

For `COCC(=O)N(c1c(C)cccc1C)N1CCOC1=O`, the Potency entry in test [1], in test [2], in test [3], in test [4], in [5] and in [6] was “inactive” throughout. The Potency entry in test [7], in [8], in [19], in test [10], in test [16] and in [20] was “inactive” throughout. Further, the Potency result in test [17], in test [18], in test [11], in test [12], in test [13] and in test [14] was “inactive” each time. In addition, the Potency entry in [15] was “inactive”.

`CCOc1nc(F)cc2nc(S(=O)(=O)Nc3c(Cl)cccc3Cl)nn12`: the Potency result in test [1], in [2], in test [3], in test [4], in [5] and in test [6] was “inactive” each time. Besides, the Potency result in test [7], in test [8], in [9], in test [10], in test [16] and in test [20] was “inactive” each time. The Potency result in test [17], in [18], in test [12] and in test [14] was “inactive” each time.

For the compound `CCCCCCOC(=O)c1ccccc1C(=O)OCCCCCC`, the Potency result in test [1], in [2], in test [3], in test [4], in test [5] and in test [6] was “inactive” in each case. The Potency result in test [7], in test [8], in test [19], in [10], in [16] and in [20] was “inactive” in each case. For the same compound, the Potency entry in test [17], in test [18], in test [11], in test [12], in [13] and in [14] was “inactive” in each case. For the same compound, the Potency entry in [15] was “inactive”.

Turning to `O=C([O-])c1ccccn1.O=C([O-])c1ccccn1.O=C([O-])c1ccccn1.[Cr+3]`, the Potency result in test [1], in test [2], in test [3], in test [4], in test [5] and in [6] was “inactive” in each case. Further, the Potency result in [7], in test [8], in [19], in [10], in test [16] and in [20] was “inactive” throughout. The Potency entry in test [17], in test [18], in [11], in test [12], in test [13] and in test [14] was “inactive” each time. Also, the Potency entry in [15] was “inactive”.

For the compound `O=C(NC(=O)c1ccccc1Cl)Nc1ccc(OC(F)(F)F)cc1`, the Potency entry in test [1], in test [2], in test [3], in test [4], in test [5] and in test [6] was “inactive” each time. Besides, the Potency entry in [7], in test [8], in [19], in test [10], in [16] and in test [20] was “inactive” in each case. The Potency entry in test [17], in test [18], in test [11], in test [12], in test [13] and in test [14] was “inactive” in each case.
